Where a name gives a salt, the structure may show the parent alone. Read-outs that look alike come from different tables or passages of the source. Out of some 5,300 compounds screened, about 130 (2.5%) showed an effect of 50% or more. For the sample, strong results were picked, then their nearest neighbours and some compounds at random. Numbered stars: 1 amine (or outer) side, 2 acyl side, 3 side chain; on linkers, the order of the positions; unused ones are H or OH. Bridge positions count the residues as written; N and C are the ends. Square brackets hold non-standard residues; d marks the D form. Side chains are listed from the residue outwards. Peptide text beside a SMILES is read from it. I, II: the chains in the order shown. * marks the point of attachment. Actinocin(9to1) = Cc1c2oc3c(C)ccc(C(=O)[*:1])c3nc-2c(C(=O)[*:2])c(N)c1=O; dTrp(2-Me) = Cc1[nH]c2ccccc2c1C[C@@H](N)C(=O)O; X1 = CCC(C)C(N)C1=NC(C(=O)*)CS1; NMeV = CN[C@H](C(=O)O)C(C)C; Orn = NCCC[CH](N)C(=O)O; Sar = CNCC(=O)O

The experiment concerns M. mycetomatis strain mm55. Conditions: primary screen, metabolic activity vs growth control, 96 h, 2 µM, inhibitor.

Turning to `Cc1ccnc(NC(=O)C(C)c2cccc(C(=O)c3ccccc3)c2)c1` (stereo not drawn) [ONC0003716, piketoprofen], the “% viability” value amounted to 97.11%.

With `COCCNC(=O)COc1ccc(OCCNC[C@H](O)COc2ccccc2)cc1` [ONC0001450, zd7114], the “% viability” value is listed as 94.55%.

Take `C[C@@H]1NC(C)(C)CO[C@@]1(O)c1cccc(Cl)c1` [ONC0001157, radafaxine hydrochloride]: the “% viability” value is on record as 85.48%.

For the molecule `OCC(O)COc1ccc(Cl)cc1` (stereo not drawn) [ONC0002159, chlorphenesin], the “% viability” value came out at 67.41%.

Regarding `CCC(C)C(N)C1=NC(C(=O)NC(CC(C)C)C(=O)NC(CCC(=O)O)C(=O)NC(C(=O)NCCCCC2NC(=O)C(CC(N)=O)NC(=O)C(CC(=O)O)NC(=O)C(Cc3c[nH]cn3)NC(=O)C(Cc3ccccc3)NC(=O)C(C(C)CC)NC(=O)C(CCCN)NC2=O)C(C)CC)CS1` (stereo not drawn) [ONC0003188, bacitracin] (cyclo(DNK([Ile-Glu-Leu-X1])[Orn]IFH); configuration not given here), the “% viability” value was determined as 113.7%.

`O=C1c2c(O)cccc2[C@H]([C@@H]2O[C@H](CO)[C@@H](O)[C@H](O)[C@H]2O)c2cc(CO)cc(O)c21` [ONC0002367, aloin]: the “% viability” value was determined as 94.66%.

As to `CC(C)(C)c1ccc(S(=O)(=O)/C=C/C#N)cc1` [bay117085], the “% viability” value stood at 1.843%.

Take `CN1CCCC1c1cccnc1` (stereo not drawn) [ONC0005499, nicotine bitartrate]: the “% viability” value worked out at 91%.

`Cc1c2oc3c(C)ccc(C(=O)N[C@@H]4C(=O)N[C@H](C(C)C)C(=O)N5CCC[C@H]5C(=O)N(C)CC(=O)N(C)[C@@H](C(C)C)C(=O)O[C@@H]4C)c3nc-2c(C(=O)N[C@@H]2C(=O)N[C@H](C(C)C)C(=O)N3CCC[C@H]3C(=O)N(C)CC(=O)N(C)[C@@H](C(C)C)C(=O)O[C@@H]2C)c(N)c1=O` [ONC0002258, actinomycin d] (I: T[dV]P[Sar][NMeV] / II: T[dV]P[Sar][NMeV]; ester I:1-I:C, II:1-II:C; linker I:N-II:N via Actinocin(9to1)): the “% viability” value (Madurella mycetomatis metabolic activity at 2µM (%)) amounted to 100.3%.

With `O=C1NCN(c2ccccc2)C12CCN(CCCC(c1ccc(F)cc1)c1ccc(F)cc1)CC2` [ONC0003520, fluspirilene], the “% viability” value is recorded as 48.06%.

Turning to `CN1C(C(=O)Nc2ccccn2)C(=O)c2sccc2S1(=O)=O` (stereo not drawn) [ONC0002886, tenoxicam], the “% viability” value was found to be 126.3%.

With `CO/N=C(/C(=O)NC1C(=O)N2C(C(=O)O)=C(C[N+]3(C)CCCC3)CSC12)c1csc(N)n1` (stereo not drawn) [ONC0000506, cefepime hydrochloride], the “% viability” value was 66.95%.

Regarding `CSc1ccc([C@H]2CN3CCC[C@H]3c3ccccc32)cc1` [ONC0000925, mcn5652], the “% viability” value is 74.54%.

In the case of `C=C(c1ccccc1OCc1cccc(Cl)c1)n1ccnc1` [Cloconazole HCl], the “% viability” value is 3.259%.

In the case of `CCOC(=O)Nc1cc2c(c(N)n1)NC(c1ccccc1)=C(C)N2` [ONC0002128, mivobulin], the “% viability” value was determined as 3.846%.

With `CC(CNC1CCCCC1)OC(=O)c1ccccc1` (stereo not drawn) [ONC0002941, hexylcaine], the “% viability” value is 55.94%.

Take `C[C@@H](O)[C@H]1C(=O)N2C(C(=O)[O-])=C([C@H]3CCCO3)S[C@H]12.C[C@@H](O)[C@H]1C(=O)N2C(C(=O)[O-])=C([C@H]3CCCO3)S[C@H]12.O.O.O.O.O.[Na+].[Na+]` [ONC0000335, faropenem sodium hemipentahydrate]: the “% viability” value was 95.52%.

As to `OC[C@H]1O[C@@H](O[C@@H]2[C@H](O)[C@@H](O)[C@H](O[C@H]3[C@H](O)[C@@H](O)C(O)O[C@@H]3CO)O[C@@H]2CO)[C@H](O)[C@@H](O)[C@H]1O` (stereo partly drawn) [ONC0004130, 4galactosyllactose], the “% viability” value is 126.3%.

As to `COc1cc(O)c2c(c1)C(=O)c1cc(C)cc(O)c1C2=O` [ONC0004501, rheochrysidin physcione], the “% viability” value is listed as 41.39%.

Turning to `O=C(c1ccc(Cl)cc1)N(Cc1ccccc1)C1CCCCC1` [ONC0001245, fpszm1], the “% viability” value was 58.23%.

On to `C[C@H]1c2cccc(O)c2C(=O)C2C(=O)[C@]3(O)C(=O)C(C(N)=O)C(=O)[C@@H](N(C)C)[C@@H]3[C@@H](O)[C@@H]21` (stereo partly drawn) [ONC0000682, doxycycline hydrochloride], for which the “% viability” value was 94.49%.

As to `CCC(=O)O[C@@H]1CC(=O)O[C@H](C)C/C=C/C=C/[C@H](OC(C)=O)[C@H](C)C[C@H](CC=O)[C@H](O[C@@H]2O[C@H](C)[C@@H](O[C@H]3C[C@@](C)(OC(C)=O)[C@@H](OC(=O)CC)[C@H](C)O3)[C@H](N(C)C)[C@H]2O)[C@H]1OC` [ONC0000277, midecamycin acetate], the “% viability” value stood at 81.75%.

Regarding `CCOC(=O)C1=C[C@]2(CC)CCCN3CCc4c(n1c1ccccc41)[C@@H]32` [ONC0002865, vinpocetine], the “% viability” value is listed as 109.8%.

As for `On1ncc(C2CCNCC2)c1-c1cccc(-c2ccccc2)c1` [ONC0002501, php501 trifluoroacetate], the “% viability” value was found to be 45.31%.

As to `OC[C@H]1O[C@H](O[C@H]2[C@H](O)[C@@H](O)[C@H](O)O[C@@H]2CO)[C@H](O)[C@@H](O)[C@@H]1O` [ONC0000327, dmaltose], the “% viability” value came to 54.64%.

As for `O=C(O)Cc1ccc(OCc2ccccc2)c(Cl)c1` [ONC0002166, benzofenac], the “% viability” value was found to be 78.33%.

Turning to `C[C@H](Nc1ncnc2[nH]cnc12)c1cc2cccc(Cl)c2c(=O)n1-c1ccccc1` [ONC0004561, duvelisib ipi145 ink1197], the “% viability” value worked out at 69.33%.

With `CC(=O)OCC1=C(C(=O)O)N2C(=O)[C@@H](N)[C@H]2SC1` [ONC0004514, 7aminocephalosporanic acid], the “% viability” value was found to be 52.68%.

As to `CCOc1ccc2nc(SCCN3CCOCC3)[nH]c2c1` [ONC0001849, fabomotizole hydrochloride], the “% viability” value was 108.3%.

On to `CC(C)=CCC[C@](C)(O[C@@H]1O[C@H](CO)[C@@H](O)[C@H](O)[C@H]1O)[C@H]1CC[C@]2(C)[C@@H]1[C@H](O)C[C@@H]1[C@@]3(C)CC[C@H](O)C(C)(C)[C@@H]3CC[C@]12C` [ONC0002211, ginsenoside ck], for which the “% viability” value turned out to be 95.28%.

`CCOC(=O)c1ccc(N)cc1` [ONC0003279, benzocaine]: the “% viability” value was determined as 69.74%.

With `CO[C@@H](C(=O)N1Cc2n[nH]c(NC(=O)c3ccc(N4CCN(C)CC4)cc3)c2C1)c1ccccc1` [ONC0004749, danusertib pha739358], the “% viability” value was 112.5%.

For the molecule `FCc1ccc(OCCOc2ccc(Cl)cc2Cl)c(Cl)n1` [ONC0000095, cym50260], the “% viability” value is listed as 81.52%.

For `O=C(O)/C=C/c1c[nH]cn1` [ONC0003737, cisurocanicacid], the “% viability” value is 146.4%.

On to `CN(C)[C@@H]1C(=O)C(C(N)=O)C(=O)[C@@]2(O)C(=O)C3C(=O)c4c(O)ccc(Cl)c4[C@@H](O)[C@H]3C[C@@H]12` (stereo partly drawn) [ONC0000432, demeclocycline hydrochloride], for which the “% viability” value is 77.24%.

Consider `CC(C)C(=O)SCCCCC[C@H](NC(=O)OC(C)(C)C)C(=O)NC12CC3CC(CC(C3)C1)C2` [ONC0002528, tcshdac620b], for which the “% viability” value was 72.9%.

Regarding `O=C(CCCS)NC1CCN(C(=O)COc2ccc(Cl)cc2Cl)CC1` [ONC0005166, krasg12c inhibitor 6], the “% viability” value came to 98.75%.

As to `O=c1[nH]c(=O)n([C@H]2C[C@H](O)[C@@H](CO)O2)cc1F` [ONC0002845, floxuridine], the “% viability” value turned out to be 24.01%.

For the molecule `CCCC[C@H](C)C[C@H](O)/C=C/[C@H]1[C@H](O)CC(=O)[C@@H]1CCCC/C=C/C(=O)O` [ONC0005482, limaprost], the “% viability” value was 96.34%.

Take `Nc1nc(=O)n([C@H]2C[C@H](O)[C@@H](CO)O2)cc1Cl` [ONC0003690, 5chloro2deoxycytidine]: the “% viability” value is on record as 55.79%.

With `Cc1[nH]c2ccccc2c1C[C@@H](NC(=O)[C@@H](N)Cc1cnc[nH]1)C(=O)N[C@@H](C)C(=O)N[C@@H](Cc1c[nH]c2ccccc12)C(=O)N[C@H](Cc1ccccc1)C(=O)N[C@@H](CCCCN)C(N)=O` [ONC0005614, examorelin] (H-H[dTrp(2-Me)]AW[dF]K-NH2), the “% viability” value turned out to be 66.44%.

`COc1ccc(NS(=O)(=O)c2sc3ccc(Cl)cc3c2C)cc1N1CCNCC1` [ONC0005236, sb 271046]: the “% viability” value is 123.6%.

Source of the values: publication PMC12670160, “A drug-repurposing screen of FDA- and EMA-approved drugs identifies two NF-κB inhibitors active against eumycetoma” (Journal of Antimicrobial Chemotherapy, 2025).
